Test results: PubChem BioAssay (NCI)
This is part of a sample that, as a whole, favours compounds with a hit. Of some 79,000 tested, about 15% had one in any assay. Active and inactive are the calls of the source. No stated cut-off is given here; in the data, active means growth inhibition above about 70%; inactive means the rest.

Key:
[1] = NCI Yeast Anticancer Drug Screen. Data for the rad52 strain (AID 147);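 further: 0% = growth of vehicle-treated control cultures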; settings: S. cerevisiae rad52 mutant growth inhibition, hits give high values
How it was run: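 Measured: yeast growth inhibition. System: strain with a defined DNA damage repair alteration. Reference: vehicle-treated control cultures.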

[2] = NCI Yeast Anticancer Drug Screen. Data for the wt1 strain (AID 149);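 further: 0% = growth of vehicle-treated wt1 cultures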; settings: S. cerevisiae wt1 strain (SPY 50644) growth inhibition, hits give high values
How it was run: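 Yeast wt1 strain exposed to compounds; growth inhibition measured relative to vehicle-treated controls.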

[3] = NCI Yeast Anticancer Drug Screen. Data for the rad50EPP+ strain (AID 151);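 further: 0% = growth of vehicle-treated control cultures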; settings: S. cerevisiae rad50 mutant strain, hits give high values
How it was run: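 One strain with a rad50 alteration (rad50EPP+) was compound-treated, its growth then compared to that of vehicle controls.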

[4] = NCI Yeast Anticancer Drug Screen. Data for the mec2-1 strain (AID 157); settings: S. cerevisiae mec2-1 strain, hits give high values
How it was run: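 Test agents were screened against the mec2-1 yeast strain, with defined DNA repair or cell cycle alteration. Growth was scored as inhibition against vehicle-only controls.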

[5] = NCI Yeast Anticancer Drug Screen. Data for the rad14 strain (AID 159);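 further: 0% = growth of vehicle-treated control cultures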; settings: S. cerevisiae rad14 strain growth inhibition, hits give high values
How it was run: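 Yeast cells carrying a defined DNA-repair defect were exposed to compounds, and growth inhibition was calculated relative to vehicle-treated control cultures.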

[6] = NCI Yeast Anticancer Drug Screen. Data for the sgs1 mgt1 strain (AID 161);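 further: 0% = growth of cultures given vehicle only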; settings: S. cerevisiae sgs1 mgt1 strain, hits give high values
How it was run: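 Genetically altered yeast, compound exposure, growth inhibition relative to vehicle.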

[7] = NCI Yeast Anticancer Drug Screen. Data for the CLN2oe strain (AID 163);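 further: 0% = growth of vehicle-only control cultures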; settings: S. cerevisiae CLN2oe strain, hits give high values
How it was run: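 Here, growth inhibition in a cell-cycle-altered yeast strain after compound exposure was quantified against vehicle control growth.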

[8] = NCI Yeast Anticancer Drug Screen. Data for the cln2 rad14 strain (AID 165);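 further: 0% = growth equal to vehicle treated cultures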; settings: S. cerevisiae cln2 rad14 strain, hits give high values
How it was run: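 Growth of compound-exposed yeast (cln2 rad14 genotype) measured and expressed as inhibition relative to vehicle.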

[9] = NCI Yeast Anticancer Drug Screen. Data for the bub3 strain (AID 167); settings: S. cerevisiae bub3 mutant strain, hits give high values
How it was run: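 Compounds were applied to a genetically altered yeast strain carrying a cell-cycle control defect. Growth inhibition was scored against vehicle-treated controls.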

[10] = NCI Yeast Anticancer Drug Screen. Data for the mlh1 strain (AID 171);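 further: 0% = growth of vehicle-treated control cultures of the same strain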; settings: S. cerevisiae mlh1 strain growth inhibition, hits give high values
How it was run: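 Here the genetically defined yeast mutant is grown with each compound, and the extent to which its growth falls below that of vehicle-exposed cells is reported.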

[11] = NCI Yeast Anticancer Drug Screen. Data for the rad18 strain (AID 177); settings: S. cerevisiae rad18 mutant growth inhibition, hits give high values
How it was run: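 Screen uses a yeast strain with a defined lesion in DNA damage repair; compound effect is read as loss of growth compared to untreated vehicle cultures.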

[12] = NCI Yeast Anticancer Drug Screen. Data for the rad50 strain (AID 155);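 further: 0% = growth of vehicle-only cultures of the same strain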; settings: S. cerevisiae rad50 strain growth inhibition, hits give high values
How it was run: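 Yeast carrying a defined DNA repair defect were exposed to test compounds, and growth was compared with vehicle-treated controls to give percent inhibition.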

[13] = NCI Yeast Anticancer Drug Screen. Data for the wt2 strain (AID 169);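 further: 0% = growth of vehicle-treated yeast cultures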; settings: S. cerevisiae wt2 strain growth inhibition, hits give high values
How it was run: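 Genetically defined yeast strains from a DNA-repair/cell-cycle panel were used. Compound-exposed yeast growth was measured, and the inhibition was calculated relative to vehicle treatment.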

[14] = NCI Yeast Anticancer Drug Screen. Data for the sgs1 strain (AID 173);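 further: 0% = growth of vehicle-only control cultures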; settings: S. cerevisiae sgs1 mutant, hits give high values
How it was run: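 Relative growth inhibition, referenced to vehicle, was determined in a yeast strain with a defined alteration affecting DNA damage repair or cell cycle control after compound exposure.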

[15] = NCI Yeast Anticancer Drug Screen. Data for the mlh1 rad18 strain (AID 175); settings: S. cerevisiae mlh1 rad18 strain growth inhibition, hits give high values
How it was run: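 In this whole-cell yeast screen, a strain with altered DNA damage repair is challenged with compound, and its growth is measured against matched vehicle-treated controls.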

[16] = at 5.0 µM (retest, dose inferred, filed as 0.5)
[17] = at 50.0 µM (retest, dose inferred, filed as 5.0)

Measured: growth inhibition

COC(=O)c1ccc2c(c1)Cc1ccccc1-2
inactive: [1]; at 1.2 µM -1% | [1]; at 3.7 µM 5% | [1]; at 11.0 µM 11% | [1]; at 33.0 µM 19% | [1]; at 100.0 µM 28% | [2]; at 1.2 µM -3% | [2]; at 3.7 µM -5% | [2]; at 11.0 µM -3% | [2]; at 33.0 µM -2% | [2]; at 100.0 µM -2% | [3]; at 1.2 µM 2% | [3]; at 3.7 µM 10% | [3]; at 11.0 µM 25% | [3]; at 33.0 µM 39% | [3]; at 100.0 µM 43% | [4]; at 1.2 µM -4% | [4]; at 3.7 µM 1% | [4]; [16] -12% | [4]; at 11.0 µM -12% | [4]; at 33.0 µM -3% | [4]; [17] -4% | [4]; at 50.0 µM 39% | [4]; at 100.0 µM 1% | [5]; at 1.2 µM -3% | [5]; at 3.7 µM -6% | [5]; at 11.0 µM -4% | [5]; at 33.0 µM -3% | [5]; at 100.0 µM -6% | [6]; [16] -5% | [6]; [17] -4% | [6]; at 50.0 µM 46.9% | [7]; at 1.2 µM -1% | [7]; at 3.7 µM 0% | [7]; at 11.0 µM -4% | [7]; at 33.0 µM -3% | [7]; at 100.0 µM -11% | [8]; [16] 35% | [8]; [17] 0% | [8]; at 50.0 µM 29.4% | [9]; at 1.2 µM -7% | [9]; at 3.7 µM -7% | [9]; [16] 0% | [9]; at 11.0 µM 3% | [9]; at 33.0 µM 3% | [9]; [17] -1% | [9]; at 50.0 µM 41.2% | [9]; at 100.0 µM 19% | [10]; at 1.2 µM -3% | [10]; at 3.7 µM 9% | [10]; at 11.0 µM 2% | [10]; at 33.0 µM -11% | [10]; at 100.0 µM 8% | [11]; at 1.2 µM -1% | [11]; at 3.7 µM 1% | [11]; at 11.0 µM 6% | [11]; at 33.0 µM 4% | [11]; at 100.0 µM 9%

CC(=O)CC(=O)/C=C/c1cccs1
inactive: [1]; at 1.2 µM -15% | [1]; at 3.7 µM -8% | [1]; at 11.0 µM 6% | [1]; at 33.0 µM 26% | [2]; at 1.2 µM -25% | [2]; at 3.7 µM -23% | [2]; at 11.0 µM -22% | [2]; at 33.0 µM -19% | [2]; at 100.0 µM 59% | [3]; at 1.2 µM 7% | [3]; at 3.7 µM 0% | [3]; at 11.0 µM 33% | [12]; at 1.2 µM -3% | [12]; at 3.7 µM -5% | [12]; at 11.0 µM 18% | [12]; at 50.0 µM 68.7% | [5]; at 1.2 µM -12% | [5]; at 3.7 µM -9% | [5]; at 11.0 µM 6% | [5]; at 33.0 µM 8% | [6]; [16] -16% | [6]; [17] 44% | [6]; at 50.0 µM 51.2% | [7]; at 1.2 µM -27% | [7]; at 3.7 µM -30% | [7]; at 11.0 µM -24% | [7]; at 33.0 µM 2% | [7]; at 100.0 µM 38% | [8]; [16] 15% | [8]; at 50.0 µM 32.1% | [9]; at 1.2 µM 2% | [9]; at 3.7 µM -10% | [9]; [16] -1% | [9]; at 11.0 µM -27% | [9]; at 33.0 µM 21% | [9]; [17] 53% | [9]; at 50.0 µM 19% | [13]; at 1.2 µM -17% | [13]; at 3.7 µM -17% | [13]; at 11.0 µM -9% | [13]; at 33.0 µM -10% | [10]; at 1.2 µM -21% | [10]; at 3.7 µM -24% | [10]; at 11.0 µM -1% | [10]; at 33.0 µM 16% | [14]; at 1.2 µM -18% | [14]; at 3.7 µM -8% | [14]; at 11.0 µM 26% | [14]; at 33.0 µM 30% | [15]; at 50.0 µM 64.8% | [11]; at 1.2 µM -20% | [11]; at 3.7 µM -26% | [11]; at 11.0 µM 12% | [11]; at 33.0 µM 20%
active: [1]; at 100.0 µM 86% | [3]; at 33.0 µM 89% | [3]; at 100.0 µM 92% | [12]; [16] 97% | [12]; at 33.0 µM 76% | [12]; [17] 100% | [12]; at 100.0 µM 92% | [5]; at 100.0 µM 89% | [8]; [17] 72% | [9]; at 100.0 µM 90% | [13]; at 100.0 µM 84% | [10]; at 100.0 µM 88% | [14]; at 100.0 µM 93% | [15]; [16] 100% | [15]; [17] 100% | [11]; at 100.0 µM 88%

O=S(=O)(N/N=C/c1cccc(Cl)c1)c1ccccc1
inactive: [1]; at 1.2 µM -4% | [1]; at 3.7 µM -3% | [1]; at 11.0 µM 8% | [2]; at 1.2 µM 0% | [2]; at 3.7 µM 4% | [2]; at 11.0 µM 3% | [2]; at 33.0 µM 65% | [12]; at 1.2 µM -1% | [12]; at 3.7 µM -1% | [12]; [16] -14% | [12]; at 11.0 µM 7% | [4]; at 1.2 µM -3% | [4]; at 3.7 µM 4% | [4]; [16] -18% | [4]; at 11.0 µM 13% | [4]; at 33.0 µM 54% | [4]; [17] 66% | [4]; at 50.0 µM 55.5% | [5]; at 1.2 µM -7% | [5]; at 3.7 µM -6% | [5]; at 11.0 µM -1% | [6]; [16] -1% | [6]; at 50.0 µM 63.7% | [7]; at 1.2 µM -10% | [7]; at 3.7 µM -7% | [7]; at 11.0 µM 27% | [8]; [16] 20% | [8]; at 50.0 µM 67.4% | [9]; at 1.2 µM 1% | [9]; at 3.7 µM 1% | [9]; [16] -12% | [9]; at 11.0 µM 11% | [9]; at 50.0 µM 63.3% | [10]; at 1.2 µM -3% | [10]; at 3.7 µM 0% | [10]; at 11.0 µM 11% | [14]; at 1.2 µM 1% | [14]; at 3.7 µM 4% | [14]; at 11.0 µM 18% | [15]; [16] 57% | [11]; at 1.2 µM -3% | [11]; at 3.7 µM 1% | [11]; at 11.0 µM 29%
active: [1]; at 33.0 µM 88% | [1]; at 100.0 µM 99% | [2]; at 100.0 µM 99% | [12]; at 33.0 µM 87% | [12]; [17] 92% | [12]; at 50.0 µM 89.9% | [12]; at 100.0 µM 98% | [4]; at 100.0 µM 91% | [5]; at 33.0 µM 73% | [5]; at 100.0 µM 99% | [6]; [17] 86% | [7]; at 33.0 µM 84% | [7]; at 100.0 µM 82% | [8]; [17] 89% | [9]; at 33.0 µM 79% | [9]; [17] 88% | [9]; at 100.0 µM 98% | [10]; at 33.0 µM 83% | [10]; at 100.0 µM 99% | [14]; at 33.0 µM 77% | [14]; at 100.0 µM 99% | [15]; [17] 95% | [15]; at 50.0 µM 96.8% | [11]; at 33.0 µM 86% | [11]; at 100.0 µM 99%
